An excerpt weighted towards active compounds, which were near 3% of everything screened.
Sm TGR block = S. mansoni TGR enzyme inhibition; Q962Y6; purified TGR, DTNB reduction, TNB absorbance 405 nm; Potency, µM (series often up to 114 µM), for inactives: top-dose activity change, negative = inhibition, most hits filed as inhibitors; 360,000 compounds, 3% hits; active = well fitted inhibition curve with a large enough effect; inconclusive = small, poorly fitted or top-dose-only effect; inactive = no such curve, though single readings can be large or run the other way; note: % is set by controls: 0 for no effect and ±100 for the full control effect; nearly all actives have a fitted effect of over 60% in size
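First, TGR (20 nM dispensed) and NADPH were mixed with compound. Second, a 15 min room-temperature incubation followed. Third, further NADPH and then DTNB were added to start the reaction. Finally, TNB absorbance was monitored kinetically.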
SARS PLpro yeast = SARS-CoV PLP inhibition in yeast. Potency, µM (top dose mostly 32.9 µM), without a hit: top-dose activity, positive = growth rescue, usual class: activators. AID 485353. S. cerevisiae expressing SARS-CoV PLpro, growth rescue. 330,000 compounds, 0.19% hits; calls by dose curve; note: 0% is about no effect; nearly all actives have a fitted effect of over 55% in size
* hit, by the source's call; ? = inconclusive; · = no result shown; ! = not active in a repeat; [ ] = remark or other dose. Potency is the fitted concentration of half-maximal effect.

SMILES	Sm TGR block	SARS PLpro yeast
O=C(O)CC1c2ccccc2S(=O)(=O)N1Cc1ccccc1 (centres undefined)	40%	-1%
COc1ccccc1S(=O)Cc1ccc(C(=O)NC2CCCC2)o1 (centres undefined)	-7%	-3%
Cc1ccc(-n2c3c(cc(C(=O)Nc4ccccc4C(N)=O)c2=O)C(=O)CC(C)(C)C3)cc1	3%	·
O=C(CSc1nc(O)c(C(c2ccccc2)c2ccccc2)c(=O)[nH]1)N1CCOCC1	0%	2%
CC(=O)Nc1c(C)nn(-c2ccc([N+](=O)[O-])cc2)c1C	-33%	2%
COc1ccc(NC(=O)CSc2nnc(NC(=O)Nc3ccccc3)s2)c(OC)c1	8%	·
CCc1ccccc1NC(=O)CSc1nncn2c1cc1oc(C)cc12	-18%	·
O=C(CCS(=O)(=O)c1ccccc1Cl)NCc1ccc(F)cc1	32µM*	0%
O=C(Oc1ccc(NC2=C(Cl)C(=O)c3ccccc3C2=O)cc1)c1ccc([N+](=O)[O-])cc1	-16%	-2%
Cc1ccc(NC(=O)N/C=C/c2ccco2)cc1	?	5%
CCCn1c(SCc2nc(N)nc(N3CCCCC3)n2)nc2c1c(=O)n(C)c(=O)n2C	3%	-10%
Oc1ccccc1N=Cc1c(O)ccc2ccccc12	28µM*	-6%
CCN1CCN(c2cc(C)c3cc(NC(=O)c4cc(Br)ccc4Cl)ccc3n2)CC1	4%	·
COc1ccccc1NC(=O)Cn1c(=O)oc2cc(S(=O)(=O)NCc3ccccc3)ccc21	5%	·
CCOc1cccc(CNc2ccc(O)cc2)c1OCc1ccccc1Cl	45µM*!	-63%
NC(=O)c1c(NC(=O)CSc2nnc(-c3ccccc3)n2CC2CCCO2)sc2c1CCC2 (centres undefined)	28µM*	12%
NS(=O)(=O)c1ccc(NC(=S)NCc2ccccc2Cl)cc1	?	-2%
Cc1ccc(C2C3CSCC=C3C(C#N)=C(N)C2(C#N)C#N)cc1 (centres undefined)	?	2%
CCOC(=O)/C=C/C(=O)OCC(=O)Nc1cccc(Cl)c1Cl	?	-2%
Cc1oc2ncn(CC(C)C)c(=O)c2c1C(=O)NCCCN(Cc1ccccc1)C(C)C	0%	·
O=c1c2cc3c(cc2nc2sc(Nc4cccc([N+](=O)[O-])c4)nn12)OCO3	-2%	·
COc1ccc(CNC(=S)Nc2ccccc2)cc1	35µM*	23%
CCOC(=O)c1ccccc1NC1CC(=O)N(c2ccccc2C)C1=O (centres undefined)	3.5µM*	-24%
COc1ccc(CCNC(=O)C(=O)NCC(c2cccnc2)N2CCN(c3ccccc3)CC2)cc1 (centres undefined)	-5%	·
O=C(Nc1ccccc1C(=O)NCCCN1CCOCC1)c1ccc(F)cc1	89µM*	3%
SMILES	Sm TGR block	SARS PLpro yeast
Cc1c(NC(=O)c2csc3c2CCCC3)c(=O)n(-c2ccccc2)n1C	-5%	1%
Cc1ccccc1NS(=O)(=O)c1ccc2[nH]cc(C(=O)NCCc3ccccc3)c(=O)c2c1	7%	2%
N#Cc1c(NC(=O)CSc2ncnc3sccc23)oc(-c2ccco2)c1-c1ccco1	4µM*	0%
CN1C(=O)NC(=O)/C(=C\c2ccc([N+](=O)[O-])o2)C1=O	7.9µM*	-3%
CNCc1ccccc1Sc1cccc(O)c1	-4%	4%
COc1cc(NC(=S)Nc2cccnc2)cc(OC)c1OC	32µM*	0%
COC(=O)c1ccc(NC(=O)COC(=O)c2nc3nccc(C)n3n2)cc1	3%	-1%
CCOC(=O)/C=c1\s/c(=C(\C#N)C(=O)NC)n(-c2ccccc2)c1=O	-5%	2%
COc1ccc2c(c1)OC1=C(C(=O)CCC1)C2C1=C(O)CCCC1=O (centres undefined)	18µM*	2%
CCC(=O)OCCNc1cc(Sc2nccn2C)c2nonc2c1[N+](=O)[O-]	0.71µM*	-27%
Cc1ccc(-n2cc(CNCCN3CCOC3=O)c(-c3cccc(C)c3)n2)cc1	22µM*	-1%
CCCCCC#CCC#CCC#CCC#CCCCC(=O)O	20µM*	-3%
N#Cc1ccc(CSc2nnc(Cc3cccs3)n2Cc2ccco2)cc1	11µM*	1%
COc1ccc(-c2cn3cc(Cl)ccc3n2)cc1OC	?	3%
COc1cc(/C=N/Nc2ccccc2C(F)(F)F)ccc1O	40µM*	1%
COc1ccc(CCNC(=O)CCc2c(C)nc3c4cccnc4nn3c2C)cc1OC	0%	·
COc1ccccc1NC(=O)CSc1ccc(-c2ccco2)nn1	20µM*	-1%
O=C(Nc1ccc(Cl)cc1)OCCn1nnnc1C(c1ccccc1)N1CCOCC1 (centres undefined)	-8%	-1%
Nc1ccc(-c2cc3ccccc3oc2=O)cc1	-11%	-1%
CN(C)c1ccc(CNC(=O)C2CCN(S(=O)(=O)c3ccc4[nH]c(=O)ccc4c3)CC2)cc1	-2%	·
CC(C)(C)c1ccc(S(=O)(=O)N2CCN(Cc3noc(CCC(=O)N4CCCCC4)n3)CC2)cc1	-3%	·
O=C(O)C=C(Br)Br	50µM*	3%

Source: PubChem BioAssay (National Center for Advancing Translational Sciences (NCATS))
